Data as given in PubChem BioAssay AID1259422 (The Scripps Research Institute Molecular Screening Center, 2018).
The campaign covered roughly 640,000 compounds. About 9,300 (1.5%) were called active. Cut-off read from the data, not from the text of the source: active = inhibition above about 32%; inactive = the rest. This excerpt belongs to a sample that is enriched for actives.

Test: TEAD-YAP interaction inhibition, primary screen, TEAD-YAP interaction inhibitor project, luminescence, HEK-TIYL cells (AID 1259422);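 note: 0% = median of test compound wells and 100% = reference inhibitor wells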
Details: TEAD-Gal4/YAP UAS-luciferase luminescence, at 9.12 µM, hits give high values

Compound | inhibition
Cc1cccc(N2CC(O)=C(c3nc4ccccc4c(=O)[nH]3)C2=N)c1C | 46.8% (active)
Cc1cc(=O)oc2c(OC(=O)c3cc4ccccc4o3)c(OC(=O)c3cc4ccccc4o3)ccc12 | -3.97% (inactive)
COC(=O)c1ccccc1NC1=C/C(=N/S(=O)(=O)c2ccccc2)c2ccccc2C1=O | 5.16% (inactive)
CC(=O)c1c(C)oc2c1cc(NS(=O)(=O)c1ccc(C)cc1)c1ccccc12 | 62.9% (active)
COc1ccc(-c2cn3ccc(C)cc3n2)cc1F | 78.7% (active)
Cc1cc(/C=C2/NC(=O)NC2=O)c(C)n1-c1ccc2ccccc2c1 | 7.98% (inactive)
COc1ccccc1C(=O)Nc1nc(-c2ccccc2)c(C)s1 | -3.33% (inactive)
Cc1ccc(CN2C(=O)CCC2CCNCc2cc3c(cc2Cl)OCO3)cc1F (stereo unspecified) | -1.93% (inactive)
O=C(O)CCCCCN1C(=O)/C(=C\c2cccs2)SC1=S | 28.4% (inactive)
Cc1ccc(/C=C/C(=O)N2CCN(c3ccc([N+](=O)[O-])cc3)CC2)cc1 | 2.02% (inactive)
Cc1nc(N2CCN(c3ccccn3)CC2)c2c(C)c(C(=O)N3CCN(Cc4ccc5c(c4)OCO5)CC3)sc2n1 | 36.8% (active)
COCCNC(=O)c1ccc2c(c1)N=C(C)c1cc(C)ccc1S2 | 67.6% (active)
CC1=C(C(=O)OCc2ccccc2)C(c2ccccc2F)CC(=O)N1 (stereo unspecified) | 0.13% (inactive)
C=CCc1ccc(OCCN2CC(C)OC(C)C2)c(OC)c1 (stereo unspecified) | -7.73% (inactive)
COc1ccccc1N1CCN(C(=O)CSc2nc3ccsc3c(=O)n2-c2ccccc2)CC1 | 1.01% (inactive)
Cc1ccnc(NC(c2ccc3cccnc3c2O)c2c(F)cccc2Cl)c1 (stereo unspecified) | 34.7% (active)
Cc1ccccc1-n1c(=S)sc2c(=O)n(-c3ccccc3)c(SCc3cccc([N+](=O)[O-])c3)nc21 | -6.72% (inactive)
CCN1CCN(c2ncc(C(=O)Nc3ccc(OC)c(Cl)c3)c3ccccc23)CC1 | -15.1% (inactive)
O=C(CNC(=O)c1ccco1)N/N=C/c1ccc(O)c(O)c1 | 3.54% (inactive)
CC(C)C(=O)N=C1N=C2C=CC(Cl)=CN2Cc2ccccc21 | -43.4% (inactive)
Cc1cccc(Cc2nnc(CCC(=O)N3CCN(C)C[C@@H]3c3ccccc3)o2)c1 | -0.78% (inactive)
O=C(NCCc1ccccc1)C1CCC(Cn2c(SCc3ccc(Cl)cc3)nc3ccccc3c2=O)CC1 (stereo unspecified) | 6.47% (inactive)
Cc1nc(NC(=O)c2ccc3c(c2)CCCC3)sc1C | 53.4% (active)
CCCn1c(=S)[nH]c2cc(C(=O)NCCN(CC)CC)ccc2c1=O | 12.2% (inactive)
COc1ccc(/C(C)=N/Nc2nc3ccccc3[nH]2)cc1 | -5.09% (inactive)
CC(C)(C)NC(=O)c1cnn2c(C(F)(F)F)cc(-c3ccc(F)cc3)nc12 | 6.73% (inactive)
